High-throughput results deposited in PubChem by several laboratories.
dFosB act: enhances mouse delta FosB homodimer DNA binding. purified delta FosB, TAMRA-CDK5 oligo fluorescence polarization; percent of positive-control signal above neutral wells. activation, % at 25 µM. actives 0.99% (n = 340,000). AID 493131;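 active means mean activation above about 17%, with every replicate also reaching it, limit read from the data, passing the limit was not always enough; inconclusive means only one of the two conditions met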
Target sequence (P13346 whole entry, looked up): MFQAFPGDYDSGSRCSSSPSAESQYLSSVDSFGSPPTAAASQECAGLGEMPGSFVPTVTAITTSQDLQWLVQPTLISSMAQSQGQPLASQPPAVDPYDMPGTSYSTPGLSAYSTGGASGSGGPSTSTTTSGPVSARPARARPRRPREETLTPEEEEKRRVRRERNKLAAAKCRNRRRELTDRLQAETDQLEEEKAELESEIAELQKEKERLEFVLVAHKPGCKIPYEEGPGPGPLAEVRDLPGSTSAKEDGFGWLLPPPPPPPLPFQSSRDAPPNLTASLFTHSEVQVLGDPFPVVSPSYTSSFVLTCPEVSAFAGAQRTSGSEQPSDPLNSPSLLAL
INS-1E GSIS act: GLuc luminescence reporter in INS-1E cells, primary screen for activators of glucose-dependent secretion of insulin; AID 743287; INS-1E GLuc reporter insulin secretion, 2-3 h; actives 0.61% (n = 370,000); activation, % at 16.6 µM;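 active means lowest replicate activation of at least 40%, so every replicate reaches that level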;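 further: 0% = median of neutral control wells and 100% = median of IBMX positive control wells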
Vif imaging: inhibitors of HIV Vif | HEK293T cells, Vif self-association by quenched fluorescence, imaging, 24 h | inhibition, % at 7.49 µM | actives 0.35% (n = 340,000); in the data active means inhibition above about 50%, passing the limit was not always enough; inconclusive means no clear call, values can overlap the other calls; inactive means below about 31%
Neddyl block: blocks human cullin neddylation | P61081+Q13564 | TR-FRET cullin neddylation, biochemical | inhibition, % at 25 µM | actives 0.58% (n = 360,000) | AID 651699; in the data active means inhibition above about 36%
Bfl-1 A1 inh: inhibitors of the anti-apoptotic protein A1, read as caspase activation | actives 0.066% (n = 330,000) | MEF A1-2A-BIM cells, Caspase-Glo 3/7 luminescence, 3 h; percent of clofoctol response, vehicle zero | caspase activation, % (test concentration not listed);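 active means over half of replicate activation scores above 10%, or exactly half above 10 with the replicate mean above 10; inconclusive means replicate mean below 10 yet half the replicates above 10; inactive means over half of replicates below 10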
An asterisk follows results filed as active. This is a sample that favours compounds with a hit; in the whole collection about 1.9% have one here.

`CCCC#Cc1ccc([C@H]2[C@@H](C#N)N(C(=O)C3CCCC3)[C@@H]2CO)cc1` gave INS-1E GSIS act 8.9.
Screening CC(=O)c1sc(NC(=O)c2cccc(C)c2)nc1C returned dFosB act -26.1, INS-1E GSIS act -21.6, Vif imaging -12.2, Neddyl block -100.0 and Bfl-1 A1 inh -8.1.
`Cc1ccc(NC(=O)C2=C(c3ccccc3)S(=O)(=O)CCS2(=O)=O)cc1` gave dFosB act -3.3, INS-1E GSIS act 155.2*, Vif imaging 4.8, Neddyl block 1.4 and Bfl-1 A1 inh 2.2.
`N=c1n(CC(=O)c2ccc(Br)cc2)c2ccccc2n1Cc1ccccc1` gave dFosB act 35.0*, INS-1E GSIS act 18.5, Vif imaging -5.5, Neddyl block -282.2 and Bfl-1 A1 inh 0.1.
Screening Nc1nc(Nc2ccccc2)nc(NCc2ccccc2)c1[N+](=O)[O-] returned dFosB act 34.2*, INS-1E GSIS act 11.9, Vif imaging -4.2, Neddyl block -12.3 and Bfl-1 A1 inh 0.3.
COc1cc(C(=O)Nc2sc3c(c2C(=O)O)CCC3)cc(OC)c1OC was read as dFosB act 0.0, INS-1E GSIS act 13.9, Vif imaging 11.0, Neddyl block 40.8* and Bfl-1 A1 inh 0.1.
For O=C(/C=C/c1ccco1)Nc1ccccn1 the results were dFosB act -8.9, INS-1E GSIS act 5.5, Vif imaging 11.1, Neddyl block -2.7 and Bfl-1 A1 inh -6.4.
Screening COc1ccc(NC(=O)c2c[nH]c(=O)n(-c3ccc(C)c(C)c3)c2=O)cc1OC returned dFosB act -19.7, Vif imaging -11.6, Neddyl block 0.3 and Bfl-1 A1 inh 1.4.
`O=C(N/N=C/c1ccncc1)c1cccc(N/N=C/c2ccncc2)c1` gave dFosB act -9.5, INS-1E GSIS act 0.4, Vif imaging 2.2, Neddyl block -35.0 and Bfl-1 A1 inh -0.1.
For CCOc1ccc(NC(=O)COC(=O)Cn2cnnn2)cc1OCC the results were dFosB act -3.3, INS-1E GSIS act 43.8*, Vif imaging 5.7, Neddyl block 8.7 and Bfl-1 A1 inh -0.6.
Screening COc1ccccc1CNC(=O)C[C@@H]1CC[C@H](NC(C)=O)[C@H](CO)O1 returned INS-1E GSIS act 7.1.
CC(=O)Oc1c(-c2ccco2)oc2ccccc2c1=O was read as dFosB act -12.0, INS-1E GSIS act -13.2, Vif imaging -2.9, Neddyl block 45.6* and Bfl-1 A1 inh -1.0.
Screening Cc1ccc(C(CC(=O)O)NC(=O)c2ccc(S(=O)(=O)N3CC(C)OC(C)C3)cc2)cc1 (stereo unspecified) returned dFosB act -2.7, INS-1E GSIS act 58.4*, Vif imaging 23.1, Neddyl block 2.1 and Bfl-1 A1 inh -0.6.
Screening COc1ccc(C(=O)/C=C/Nc2cccc(C)n2)cc1OC returned dFosB act -11.2, Vif imaging 60.5*, Neddyl block -95.5 and Bfl-1 A1 inh -4.2.
`C[C@@H]1CN([C@H](C)CO)C(=O)c2cc(C3=CCCC3)cnc2O[C@@H]1CN(C)S(C)(=O)=O` gave INS-1E GSIS act 21.8.
`COc1ccc(N2CCN(CC(=O)Nc3ncc(C)s3)CC2)cc1` gave dFosB act 3.0, INS-1E GSIS act -1.5, Vif imaging 24.8, Neddyl block 1.1 and Bfl-1 A1 inh 0.6.
Screening C#CCOCCOCCOCCNc1nc(N2CCN(C(=O)C([C@@H](C)O)n3cc([C@@H](N)CCCCN)nn3)CC2)nc(N2CCN(C(=O)C([C@@H](C)O)n3cc([C@@H](N)CCCCN)nn3)CC2)n1 (stereo partly specified) returned dFosB act -8.8, Vif imaging 9.7, Neddyl block -8.1 and Bfl-1 A1 inh -0.5.
For COc1ccc(N/C=C(\C=C\C#N)S(=O)(=O)c2ccccc2)cc1 the results were dFosB act -3.0, INS-1E GSIS act -9.6, Vif imaging 86.7* and Bfl-1 A1 inh -0.2.
For CCc1nc(N=Nc2c(O)[nH]c3ccccc23)c2c3c(sc2n1)CCC3 the results were dFosB act -6.0, INS-1E GSIS act 0.1, Vif imaging -0.3, Neddyl block -7.9 and Bfl-1 A1 inh 8.9*.
`COc1ccc(CCN(C)C(=O)Cn2c(=O)oc3ccccc32)cc1OC` gave dFosB act -3.1, INS-1E GSIS act 69.8*, Vif imaging 0.8, Neddyl block 11.3 and Bfl-1 A1 inh -0.6.
COCC(=O)Nc1ccc2c(c1)C(=O)N(C)[C@H]1CC[C@H](CC(=O)O)O[C@@H]1CO2 was read as INS-1E GSIS act -2.5.
`CC(=O)Nc1ccc2c(COC(=O)[C@H](C)N3C(=O)C4CCCCC4C3=O)cc(=O)oc2c1` (stereo partly specified) gave dFosB act -10.3, INS-1E GSIS act 9.5, Vif imaging 5.5 and Bfl-1 A1 inh -0.1.
COc1ccccc1-c1cc(C(F)(F)F)nc(S(=O)(=O)CCCC(=O)NC(C)C)n1 was read as dFosB act -14.6, Vif imaging inconclusive, Neddyl block 13.7 and Bfl-1 A1 inh 8.5*.
Screening COc1ccccc1-c1cc(C(F)(F)F)nc(S(=O)(=O)CCCC(=O)Nc2cc(C)on2)n1 returned dFosB act -5.2, Vif imaging 60.2*, Neddyl block 35.3 and Bfl-1 A1 inh -1.1.
COC(=O)c1cnn(-c2nc(-c3ccccc3)cs2)c1N was read as dFosB act -5.2, INS-1E GSIS act 45.0*, Vif imaging -4.2, Neddyl block 11.4 and Bfl-1 A1 inh -2.3.
C=CCNc1nc(NCc2ccco2)nc(OCC)n1 was read as dFosB act -3.2, INS-1E GSIS act 58.1*, Vif imaging -11.9, Neddyl block -1.9 and Bfl-1 A1 inh -0.7.
COc1ccc(Cn2c(=O)c3[nH]cnc3n(-c3ccccc3C)c2=O)cc1 was read as dFosB act -4.9, INS-1E GSIS act 63.5*, Vif imaging -4.1, Neddyl block 6.9 and Bfl-1 A1 inh -1.1.
CCCC(=O)Nc1cc(C)c2c(=O)oc3ccccc3c2n1 was read as dFosB act -41.6, INS-1E GSIS act -3.9, Neddyl block -62.5 and Bfl-1 A1 inh 0.1.
C[C@H]1COCn2nncc2CC[C@@H](Cc2ccc(-c3ccccc3)cc2)C(=O)N1 was read as INS-1E GSIS act 0.6.
Screening COc1ccc2c3c(n(C)c2c1)[C@@H](CO)N(Cc1cccnc1)CC31CN(Cc2cccnc2)C1 returned INS-1E GSIS act -6.4.
CCOc1cc(CN2CCc3c([nH]c4ccccc34)C2)ccc1OC was read as dFosB act -3.7, INS-1E GSIS act -19.8, Vif imaging -3.7, Neddyl block -2.6 and Bfl-1 A1 inh 0.4.
CNC(=O)C[C@@H]1CC[C@H]2[C@H](COc3ccc(NC(=O)Nc4ccccc4OC)cc3C(=O)N2C)O1 was read as INS-1E GSIS act -6.7.
For CCC(=O)N1CC(=O)N2[C@H](CO)[C@@H](c3ccc(C#CC4CCCC4)cc3)[C@@H]2C1 the results were INS-1E GSIS act 15.6.
Nc1nc(NCc2ccccc2)nc(NCc2ccccc2)c1[N+](=O)[O-] was read as dFosB act 6.4, INS-1E GSIS act 46.2*, Vif imaging -6.9, Neddyl block -2.8 and Bfl-1 A1 inh -0.4.
For Cc1ccc(/C=C2\SC(=S)N(CCC(=O)NNC(=O)c3ccc(O)cc3)C2=O)cc1 the results were dFosB act 144.2*, INS-1E GSIS act 1.1, Vif imaging -2.1, Neddyl block -9.5 and Bfl-1 A1 inh -0.6.
